In PubChem BioAssay one finds composite z-score and z-score data, which are given here for four compounds.

The source made the active and inactive calls. Unless noted, the rule behind the calls is not given here.

For assay [1], the system named is Wnt5a (protein binding on small-molecule microarray). The experiment in a line: small molecules binding Wnt5a protein – biophysical, small-molecule microarray, 635/667 nm fluorescence, primary screen (AID 1142).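 Note: fluorescence read at 667 nm with signal to noise per printed feature.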 Particulars: 635 nm fluorescence, higher = more signal.
The nature of assay [2]: ATP-based viability of Huh7 replicon cells – cell-based, CellTiter-Glo luminescence, basal, 48 h, cytotoxicity control for HCV replication inhibitor project, primary screen (AID 1143).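 Note: Huh7 hepatoma cells carrying a hepatitis C replication reporter with no stimulus; test concentration not given here.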 The following applies: higher = more signal, called active from +8 up or from −8 down.
Assay [3] can be described thus: Pseudomonas biofilm growth suppression – PAO1 strain, BacTiter-Glo luminescence, LB-PBS, primary screen (AID 1144). Particulars: P. aeruginosa PAO1 biofilm, 12 h, higher = more signal.
Assay [4] in a line: basal CRE-LacZ reporter activity in PC12 – cell-based, unstimulated, primary screen (AID 1145). The following applies: no forskolin, luminescence, 4.5 h, higher = more signal, called active from +8 up or from −8 down.
Assay [5] can be described thus: forskolin-driven CRE-LacZ activity in PC12 – cell-based, CRE-LacZ reporter, forskolin-stimulated, primary screen (AID 1146).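 Note: PC12 cells with 6xCRE LacZ reporter stimulated by forskolin 10 µM; beta-galactosidase reporter signal reflecting CREB driven transcription.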 The following applies: luminescence, 4.5 h, higher = more signal, called active from +8 up or from −8 down.
Assay [6] concerns the target Streptavidin (Streptomyces avidinii) (UniProt P22629). Briefly: compounds binding control protein streptavidin – biophysical, small-molecule microarray, 635/667 nm fluorescence, artefact control for SMM compound annotation, primary screen (AID 1147).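 Note: signal reflects streptavidin binding to arrayed compounds as a control protein.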 Particulars: higher = more signal.
Assay [7] in a line: probe aInhba binding on compound microarray – biochemical, small-molecule microarray, 635/667 nm fluorescence, primary screen (AID 1148).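 Note: score merges 667nm spot fluorescence with signal-to-noise for antibody binding to printed compounds.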 Particulars: higher = more signal.
Assay [8] addresses Torsin-1A (Homo sapiens) (UniProt O14656). The experiment in a line: TOR1A wild-type binding on microarray – cell lysate, small-molecule microarray, lysate, 635/667 nm, primary screen (AID 1149). The following applies: COS7 hTOR1A-WT lysate, 635 nm fluorescence, higher = more signal.
The target is the same in assay [9]. The experiment in a line: torsin A mutant lysate binding on microarrays – cell lysate, small-molecule microarray, COS7 lysate, 635/667 nm fluorescence, primary screen (AID 1150).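 Note: score pools 667 nm emission and signal to noise measuring lysate protein binding.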 Particulars: COS7 hTOR1A mutant lysate, 635 nm fluorescence, higher = more signal.
The test system of assay [10] is Sonic hedgehog protein (Shh). The experiment in a line: Sonic hedgehog microarray binding compounds – biochemical, small-molecule microarray, 635/667 nm fluorescence, primary screen (AID 1151).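 Note: Shh protein binding to compounds spotted on small-molecule microarray slides; score combines spot fluorescence intensity with signal-to-noise across triplicate slides.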 Particulars: 635 nm fluorescence, higher = more signal.
The nature of assay [11]: optical density shifts of acrAB sulA E. coli – strain DRC41, OD650, 48 h, E. coli filamentation inducer project, primary screen (AID 1152).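 Note: E. coli MC1000 strain DRC41 lacking acrAB efflux pump and sulA.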 Particulars: higher = more signal, called active from +8 up or from −8 down.
Assay [12] is described as follows: probe aLefty1 binding on compound microarray – biochemical, small-molecule microarray, 635/667 nm fluorescence, primary screen (AID 1153).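 Note: score merges spot fluorescence with signal-to-noise ratio from the scanned slide images.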 Particulars: higher = more signal.
Assay [13] in a line: plasmodial surface anion channel blockers, osmotic lysis – cell-based, P. falciparum Indochina, OD700, 1 h, primary screen (AID 1154). The following applies: P. falciparum Indochina infected RBC osmotic lysis, higher = more signal, called active from +8 up or from −8 down.
The nature of assay [14]: plasmodial surface anion channel blockers, osmotic lysis – cell-based, P. falciparum Indochina, OD700, 2 h, primary screen (AID 1155).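 Note: lysis reports solute entry through the parasite surface anion channel PSAC.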 The following applies: P. falciparum Indochina infected erythrocytes, higher = more signal, called active from +8 up or from −8 down.
Assay [15] is described as follows: changes in parasitized red cell lysis, either direction – P. falciparum Indochina, OD700, 3 h, PSAC antagonist project, primary screen (AID 1156). Particulars: P. falciparum-infected erythrocytes, osmotic lysis, higher = more signal, called active from +8 up or from −8 down.
Assay [16] in a line: plasmodial surface anion channel blockers, osmotic lysis – cell-based, P. falciparum Indochina, OD700, 18 h, primary screen (AID 1157). The following applies: P. falciparum Indochina infected erythrocytes, osmotic lysis OD700, 18 h; higher = more signal, called active from +8 up or from −8 down.
The nature of assay [17]: S6 kinase pathway phospho-S6 level changes – cell-based, A549, cytoblot, luminescence, serum-stimulated, primary screen (AID 1158).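 Note: serum-stimulated A549 lung adenocarcinoma cells; signal is phosphorylated S6 detected by cytoblot immunostaining with HRP secondary.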 The following applies: 5 h, higher = more signal.
The target of assay [18] is NADPH oxidase 2 (Homo sapiens) (UniProt P04839). The experiment in a line: compounds shifting NOX2 Amplex Red fluorescence – cell-based, HEK293-NOX2, PMA-stimulated, NOX inhibitor project, primary screen (AID 1159). Note: test concentration not given here. The following applies: 45 min, higher = more signal, called active from +8 up or from −8 down.
NADPH oxidase 2 (Homo sapiens), sequence (P04839 whole entry, looked up): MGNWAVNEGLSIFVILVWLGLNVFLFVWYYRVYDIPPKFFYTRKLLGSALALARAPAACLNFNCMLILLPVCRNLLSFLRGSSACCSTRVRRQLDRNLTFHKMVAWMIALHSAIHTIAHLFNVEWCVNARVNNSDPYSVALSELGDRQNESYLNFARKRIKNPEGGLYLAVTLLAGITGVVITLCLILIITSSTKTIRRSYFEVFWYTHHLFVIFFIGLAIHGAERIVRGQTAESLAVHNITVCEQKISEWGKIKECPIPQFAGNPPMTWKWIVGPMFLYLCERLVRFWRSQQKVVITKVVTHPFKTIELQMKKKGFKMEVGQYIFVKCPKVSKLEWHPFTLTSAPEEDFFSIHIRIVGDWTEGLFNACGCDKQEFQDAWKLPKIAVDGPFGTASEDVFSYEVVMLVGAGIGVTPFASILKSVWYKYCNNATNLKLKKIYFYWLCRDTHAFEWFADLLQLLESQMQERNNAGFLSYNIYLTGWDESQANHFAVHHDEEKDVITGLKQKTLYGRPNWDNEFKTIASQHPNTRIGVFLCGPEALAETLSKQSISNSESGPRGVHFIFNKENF
The target in assay [19] is NADPH oxidase 4 (Homo sapiens) (UniProt Q9NPH5). The experiment in a line: compounds shifting NOX4 Amplex Red fluorescence – cell-based, HEK293-NOX4, tetracycline-induced, NOX inhibitor project, primary screen (AID 1160). The following applies: HEK293-NOX4, Amplex Red H2O2 fluorescence, 45 min; higher = more signal, called active from +8 up or from −8 down.
NADPH oxidase 4 (Homo sapiens), sequence (Q9NPH5 whole entry, looked up): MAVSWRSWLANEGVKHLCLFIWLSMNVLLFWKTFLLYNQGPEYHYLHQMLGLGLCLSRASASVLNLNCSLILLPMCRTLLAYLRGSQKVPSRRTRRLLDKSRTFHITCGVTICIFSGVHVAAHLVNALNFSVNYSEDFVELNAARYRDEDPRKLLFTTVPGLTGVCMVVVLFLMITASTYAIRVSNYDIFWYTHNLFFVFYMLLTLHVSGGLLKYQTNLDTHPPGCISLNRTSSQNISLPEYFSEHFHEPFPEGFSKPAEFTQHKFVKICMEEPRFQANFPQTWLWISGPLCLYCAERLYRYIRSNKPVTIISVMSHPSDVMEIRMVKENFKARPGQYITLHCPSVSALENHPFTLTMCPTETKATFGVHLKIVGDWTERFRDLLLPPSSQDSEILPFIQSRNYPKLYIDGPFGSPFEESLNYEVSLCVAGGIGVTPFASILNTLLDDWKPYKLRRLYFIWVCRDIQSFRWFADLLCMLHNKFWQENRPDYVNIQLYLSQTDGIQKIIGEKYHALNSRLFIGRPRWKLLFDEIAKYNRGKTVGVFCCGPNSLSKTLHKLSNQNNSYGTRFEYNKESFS
Assay [20] deals with NADPH oxidase 5 (Homo sapiens) (UniProt Q96PH1). The experiment in a line: compounds shifting NOX5 Amplex Red fluorescence – cell-based, HEK293-NOX5, NOX inhibitor project, primary screen (AID 1161). Particulars: HEK293-NOX5, ionomycin, 45 min, higher = more signal.
NADPH oxidase 5 (Homo sapiens), sequence (Q96PH1 whole entry, looked up): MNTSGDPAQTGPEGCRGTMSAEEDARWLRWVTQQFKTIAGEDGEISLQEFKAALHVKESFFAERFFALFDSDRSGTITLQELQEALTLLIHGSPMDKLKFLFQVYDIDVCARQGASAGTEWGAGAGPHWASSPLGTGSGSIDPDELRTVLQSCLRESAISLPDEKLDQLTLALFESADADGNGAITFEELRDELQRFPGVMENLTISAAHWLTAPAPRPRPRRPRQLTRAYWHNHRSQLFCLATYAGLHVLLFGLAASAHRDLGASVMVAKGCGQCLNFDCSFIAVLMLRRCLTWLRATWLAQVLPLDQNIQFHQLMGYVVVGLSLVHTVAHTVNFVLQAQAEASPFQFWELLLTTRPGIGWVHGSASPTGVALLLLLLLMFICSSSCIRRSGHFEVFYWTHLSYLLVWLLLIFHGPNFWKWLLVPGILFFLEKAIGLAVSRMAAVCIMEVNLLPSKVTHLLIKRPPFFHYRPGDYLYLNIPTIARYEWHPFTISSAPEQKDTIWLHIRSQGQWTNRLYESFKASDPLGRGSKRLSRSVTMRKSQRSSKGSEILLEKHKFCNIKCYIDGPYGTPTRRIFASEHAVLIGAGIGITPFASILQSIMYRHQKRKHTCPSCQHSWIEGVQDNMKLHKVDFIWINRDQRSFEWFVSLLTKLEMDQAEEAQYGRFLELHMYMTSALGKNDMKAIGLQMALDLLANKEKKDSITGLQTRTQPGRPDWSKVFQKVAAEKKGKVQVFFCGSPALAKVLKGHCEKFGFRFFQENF

Streptavidin (Streptomyces avidinii), sequence (P22629 whole entry, looked up): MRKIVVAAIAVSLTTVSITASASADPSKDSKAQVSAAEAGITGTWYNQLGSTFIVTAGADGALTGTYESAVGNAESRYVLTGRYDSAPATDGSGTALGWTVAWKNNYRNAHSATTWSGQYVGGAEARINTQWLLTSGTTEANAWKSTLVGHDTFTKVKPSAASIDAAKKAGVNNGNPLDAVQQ
Torsin-1A (Homo sapiens), sequence (O14656 whole entry, looked up): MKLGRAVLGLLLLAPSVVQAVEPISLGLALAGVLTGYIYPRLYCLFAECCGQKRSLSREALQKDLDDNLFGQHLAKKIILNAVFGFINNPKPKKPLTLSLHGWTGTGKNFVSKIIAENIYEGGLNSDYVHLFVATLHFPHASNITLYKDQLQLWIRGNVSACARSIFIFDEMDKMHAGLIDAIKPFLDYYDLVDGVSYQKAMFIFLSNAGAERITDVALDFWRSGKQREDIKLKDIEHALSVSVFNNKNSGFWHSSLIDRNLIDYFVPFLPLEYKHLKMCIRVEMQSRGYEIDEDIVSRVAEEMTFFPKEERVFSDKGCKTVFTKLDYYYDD

`COc1ccccc1CN1C(=O)c2ccccc2[C@@H](C(=O)NC2CC2)[C@@H]1c1ccc(CO)cc1`: the composite z-score in assay [1] was found to be 0.845; in assay [6], 0.53; in [7], 0.297; in assay [8], 0.848; in assay [9] it was 0.385; in assay [10], 1.8. In [12], this compound displayed a composite z-score of 0.16. For the same compound, the z-score in assay [2] is -0.132 (inactive); in assay [3], 0.217 (inactive); in [4], -0.709 (inactive); in [5] it was -1.03 (inactive); in [11], 0.818 (inactive); in assay [13], 2.49 (inactive). The z-score in [14] is 0.873 (inactive); in assay [15] it was 1.59 (inactive); in assay [16] it was 0.818 (inactive); in assay [17] it was -0.291; in assay [18] it was 0.211 (inactive); in assay [19], 0.48 (inactive). Besides, in assay [20], the z-score is 0.718.
In the case of `CN1C(=O)C2C=CC(C(O)c3ccco3)N(Nc3ccccc3)C2C1=O` (stereo not given), the composite z-score in [1] is 0.148; in assay [6], 0.437; in assay [7], -0.0131; in assay [8], 0.336; in assay [9], -0.59; in assay [10] it was 0.59. The composite z-score in assay [12] came to 0.335. In addition, the z-score in assay [2] is 1.11 (inactive); in [3], -0.197 (inactive); in assay [4], -0.133 (inactive); in assay [5], 0.0834 (inactive); in assay [11], -1.63 (inactive); in assay [13], 0.233 (inactive). Also, the z-score in assay [14] is 0.742 (inactive); in assay [15] it was -0.283 (inactive); in assay [16], 1.34 (inactive); in assay [17], -1.2; in assay [18] it was -1.76 (inactive); in assay [19], -3.72 (inactive). Moreover, the z-score in assay [20] was -2.54.
Take `CC(C)CNC(=O)[C@@]1(Cc2ccccc2I)c2ccccc2C(=O)N(C2CCCCC2)[C@H]1c1ccc(CO)cc1`: the composite z-score in assay [1] is 0.705; in [6], -0.346; in assay [7], 0.23; in assay [8], 0.222; in assay [9], 0.551; in assay [10], 0.187. The compound further showed a composite z-score in assay [12] of 0.257. Further, the z-score is -1.71 (inactive) in [2]; 0.0484 (inactive) in assay [3]; -0.206 (inactive) in assay [4]; -0.0769 (inactive) in [5]; -0.664 (inactive) in [11]; 3.85 (inactive) in assay [13]. Further, the z-score is 0.198 (inactive) in [14]; 2.26 (inactive) in assay [15]; 0.183 (inactive) in [16]; -0.141 in [17]; -0.394 (inactive) in assay [18]; 0.839 (inactive) in [19]. The z-score in assay [20] is 0.184.
Regarding `CCC(CC)C(O)C1C=CC2C(=O)NC(=O)C2N1Nc1ccccn1` (stereo not given), the composite z-score in [1] is -0.108; in assay [6], -0.12; in [7], -0.016; in assay [8], 0.147; in assay [9] it was 0.317; in assay [10], 0.186. This compound also had a composite z-score in assay [12] of 0.158. The z-score in assay [2] is 1.06 (inactive); in [3] it was -0.515 (inactive); in assay [4], 0.246 (inactive); in [5] it was 0.783 (inactive); in assay [11], -0.613 (inactive); in assay [13], 0.146 (inactive). The z-score is 0.519 (inactive) in assay [14]; -0.02 (inactive) in [15]; 0.973 (inactive) in assay [16]; -0.534 in assay [17]; -1.58 (inactive) in assay [18]; -2.05 (inactive) in assay [19]. The z-score in [20] is -1.52.
